# According to PubChem BioAssay (Tox21):
# Several values for one entry are separate records, joined by “and”; a condition that tells them apart may be missing. Identical values can stand only once. Inconclusive results are not listed. Entries that show only a call come without a potency. Activity calls are given as the source filed them. Unless noted, calls follow the shape of the full dose curve.
# Target: Progesterone receptor (Homo sapiens) (UniProt P06401)
# Experiment: qHTS assay to identify small molecule antagonists of the progesterone receptor (PR) signaling pathway (AID 1346795; active = well fitted inhibition curve with a large enough effect in the signal ratio in the repeat runs, not every such curve was filed as active; the % refers to the signal ratio)
# Conditions: PR-UAS-bla HEK293T, beta-lactamase FRET ratio, 16 h; series mostly up to 92.4 µM
# Summary of the method: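 Antagonist mode with agonist R5020 at 1 nM final and 16 hr incubation at 37C. Reporter was beta-lactamase driven by UAS in HEK293T (PR-UAS-bla), 2% charcoal-stripped serum; signal from LiveBLAzer FRET substrate, 2 hr at room temperature.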
# Potency is read from the fitted curve at half-maximal effect.
# Chain of Progesterone receptor (Homo sapiens) (P06401 whole entry, looked up): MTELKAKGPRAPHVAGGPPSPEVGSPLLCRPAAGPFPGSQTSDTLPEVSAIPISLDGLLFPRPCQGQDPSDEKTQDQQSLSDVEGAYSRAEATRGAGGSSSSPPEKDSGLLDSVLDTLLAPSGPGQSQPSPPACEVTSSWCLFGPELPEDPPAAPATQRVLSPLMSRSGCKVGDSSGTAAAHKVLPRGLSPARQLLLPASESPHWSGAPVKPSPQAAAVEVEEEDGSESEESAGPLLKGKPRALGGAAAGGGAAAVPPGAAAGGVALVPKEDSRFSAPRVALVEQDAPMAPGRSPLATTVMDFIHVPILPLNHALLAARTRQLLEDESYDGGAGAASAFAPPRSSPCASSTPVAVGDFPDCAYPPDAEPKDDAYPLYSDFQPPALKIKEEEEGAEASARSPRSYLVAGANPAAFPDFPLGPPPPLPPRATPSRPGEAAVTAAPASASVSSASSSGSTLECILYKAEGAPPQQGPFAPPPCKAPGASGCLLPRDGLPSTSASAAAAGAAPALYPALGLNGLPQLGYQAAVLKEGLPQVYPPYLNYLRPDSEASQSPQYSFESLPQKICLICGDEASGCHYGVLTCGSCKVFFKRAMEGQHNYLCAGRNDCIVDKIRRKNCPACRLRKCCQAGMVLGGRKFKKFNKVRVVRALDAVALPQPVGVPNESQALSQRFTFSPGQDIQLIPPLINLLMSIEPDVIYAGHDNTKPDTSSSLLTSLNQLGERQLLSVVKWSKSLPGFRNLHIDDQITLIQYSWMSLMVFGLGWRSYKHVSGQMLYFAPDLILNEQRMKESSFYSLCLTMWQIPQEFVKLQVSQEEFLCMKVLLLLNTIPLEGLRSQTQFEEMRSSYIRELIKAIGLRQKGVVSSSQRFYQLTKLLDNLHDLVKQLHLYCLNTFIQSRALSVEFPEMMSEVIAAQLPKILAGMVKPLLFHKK
row,Structure (SMILES),Potency
1,Clc1ccc(C(Cn2ccnc2)OCc2ccc(Sc3ccccc3)cc2)c(Cl)c1 (stereo not drawn),29.8 µM (active)
2,NC(=O)CC[C@@H]1NC(=O)[C@H](Cc2ccccc2)NC(=O)[C@H](Cc2ccc(O)cc2)NC(=O)CCSSC[C@@H](C(=O)N2CCC[C@H]2C(=O)N[C@@H](CCCN=C(N)N)C(=O)NCC(N)=O)NC(=O)[C@H](CC(N)=O)NC1=O,inactive
3,O=CC=C(c1ccccc1)c1ccccc1,27.5 µM (active)
4,O=C(c1ccc(O)cc1O)c1ccc(O)cc1O,10.9 µM (active)
5,CCC1OCC(COc2ccc(Oc3ccccc3)cc2)O1 (stereo not drawn),54.5 µM (active)
6,Cc1nc(-c2ccc3c(c2)CCN(CCC2CCC(NC(=O)/C=C/c4ccc(F)cc4)CC2)CC3)no1 (stereo not drawn),inactive
7,O=C(Oc1ccccc1)c1ccccc1C(=O)Oc1ccccc1,24.3 µM (active)
8,C[C@H]1[C@H]2CC[C@H]3[C@@H]4CC=C5C[C@@H](N(C)C)CC[C@]5(C)[C@H]4CC[C@]23CN1C,inactive
9,Cc1c(C)c2c(c(C)c1O)CCC(C)(COc1ccc(CC3SC(=O)NC3=O)cc1)O2 (stereo not drawn),18.8 µM (active)
10,COc1cc(-c2nc(NC(=O)c3cc4cc(C)cc(C)c4n3CC(=O)O)sc2CCC2CCCCC2)c(OC)cc1Cl,12.5 µM (active)
11,CCCCCCCCCCC=O,inactive
12,CSc1cnc(C)cn1,inactive
13,Cc1cccc(N(C)C(=S)Oc2ccc3c(c2)C2CCC3C2)c1 (stereo not drawn),15 µM (active)
14,CCCCCCCC(=O)[O-].CCCCCCCC(=O)[O-].[Zn+2],inactive
15,O=Cc1cc(O)ccc1Br,55.3 µM (active)
16,O=c1cccccc1O,inactive
17,COC(=O)c1cc(Cl)ccc1OC,inactive
18,CCOC(=O)O[C@]1(C(=O)OCCl)CC[C@H]2[C@@H]3CCC4=CC(=O)C=C[C@]4(C)[C@H]3[C@@H](O)C[C@@]21C,inactive

row,Structure (SMILES),Potency
1,Cc1cc(O)c(Cl)c(C)c1Cl,inactive
2,C[n+]1cc2c3c(ccc2c2ccc4cc5c(cc4c21)OCO5)OCO3,2.59 µM (active)
3,CCCCN1CCCC[C@H]1C(=O)Nc1c(C)cccc1C,inactive
4,CC[C@H](c1ccc(O)cc1)[C@@H](CC)c1ccc(O)cc1,7.7 µM (active) and 7.5 µM (active)
5,COc1cccc(N)c1,inactive
6,COc1ccc(-c2ccc3cc(C(=O)O)ccc3c2)cc1C12CC3CC(CC(C3)C1)C2,inactive
7,NNc1nc(-c2ccc(N)cc2)cs1,inactive
8,Oc1ccc(N=Nc2ccccc2)cc1,19.6 µM (active)
9,CCC(N)(CO)CO,inactive
10,O=C1C=CC(=O)N1c1ccc(Cc2ccc(N3C(=O)C=CC3=O)cc2)cc1,inactive
11,CN(C)CCCOC1(Cc2ccccc2)CCCCCC1,inactive
12,C/C=C(\C)C(=O)OCc1ccccc1,inactive
13,CCc1oc2ccccc2c1C(=O)c1cc(Br)c(O)c(Br)c1,23.7 µM (active)
14,N#CSc1ccc(N)c([N+](=O)[O-])c1,30.8 µM (active)
15,CCCCCCCCCCCCCCCC(=O)OC[C@H](O)[C@H]1OC(=O)C(O)=C1O,inactive
16,O=C(NO)C1(NS(=O)(=O)c2ccc(Oc3ccc(F)cc3)cc2)CCOCC1,inactive
17,Cc1c(C)c2c(c(C)c1OC(=O)CCC(=O)O)CC[C@@](C)(CCC[C@H](C)CCC[C@H](C)CCCC(C)C)O2,inactive
18,NNC(=O)c1cccc(C(=O)NN)c1,inactive

# Tested on: not listed separately
# Experiment: qHTS assay to identify small molecule antagonists of the progesterone receptor (PR) signaling pathway - cell viability counter screen (AID 1346798; active = well fitted cell-killing curve with a large enough effect in the repeat runs; also: nearly all actives have a fitted effect of over 50% in size)
# Conditions: PR-UAS-bla HEK293T viability, CellTiter-Glo luminescence, 16 h; series mostly up to 92.4 µM
# Summary of the method: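 Cytotoxicity read as CellTiter-Glo luminescence (30 min, room temperature) in the same wells as the beta-lactamase readout. HEK293T PR-UAS-bla cells in charcoal-stripped 2% FBS received compound and R5020, then 16 h at 37C, 5% CO2.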
row,Structure (SMILES),Potency
1,O=CC=C(c1ccccc1)c1ccccc1,61.6 µM (active)
2,O=C(Oc1ccccc1)c1ccccc1C(=O)Oc1ccccc1,inactive
3,C[C@H]1[C@H]2CC[C@H]3[C@@H]4CC=C5C[C@@H](N(C)C)CC[C@]5(C)[C@H]4CC[C@]23CN1C,inactive
4,COc1cc(-c2nc(NC(=O)c3cc4cc(C)cc(C)c4n3CC(=O)O)sc2CCC2CCCCC2)c(OC)cc1Cl,14.1 µM (active)
5,CCCCCCCCCCC=O,inactive
6,CSc1cnc(C)cn1,inactive
7,O=c1cccccc1O,inactive
8,CCOC(=O)O[C@]1(C(=O)OCCl)CC[C@H]2[C@@H]3CCC4=CC(=O)C=C[C@]4(C)[C@H]3[C@@H](O)C[C@@]21C,inactive
9,COc1cccc(N)c1,inactive
10,COc1ccc(-c2ccc3cc(C(=O)O)ccc3c2)cc1C12CC3CC(CC(C3)C1)C2,inactive
11,Oc1ccc(N=Nc2ccccc2)cc1,inactive
12,CN(C)CCCOC1(Cc2ccccc2)CCCCCC1,inactive
13,NNC(=O)c1cccc(C(=O)NN)c1,inactive

# Tested on: not listed separately
# Experiment: qHTS assay to identify small molecule agonists of the progesterone receptor (PR) signaling pathway - cell viability counter screen (AID 1346799); also: nearly all actives have a fitted effect of over 45% in size
# Conditions: PR-UAS-bla HEK293T viability, CellTiter-Glo luminescence, 16 h; series mostly up to 92.4 µM
# Summary of the method: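 Cytotoxicity measured by CellTiter-Glo luminescence (30 min, RT) in the same wells as the PR beta-lactamase agonist read. Those HEK293T cells had 16 h compound treatment at 37 C in 2% charcoal-stripped FBS medium.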
row,Structure (SMILES),Potency
1,Clc1ccc(C(Cn2ccnc2)OCc2ccc(Sc3ccccc3)cc2)c(Cl)c1 (stereo not drawn),inactive
2,NC(=O)CC[C@@H]1NC(=O)[C@H](Cc2ccccc2)NC(=O)[C@H](Cc2ccc(O)cc2)NC(=O)CCSSC[C@@H](C(=O)N2CCC[C@H]2C(=O)N[C@@H](CCCN=C(N)N)C(=O)NCC(N)=O)NC(=O)[C@H](CC(N)=O)NC1=O,inactive
3,O=C(c1ccc(O)cc1O)c1ccc(O)cc1O,inactive
4,Cc1nc(-c2ccc3c(c2)CCN(CCC2CCC(NC(=O)/C=C/c4ccc(F)cc4)CC2)CC3)no1 (stereo not drawn),inactive
5,Cc1cccc(N(C)C(=S)Oc2ccc3c(c2)C2CCC3C2)c1 (stereo not drawn),inactive
6,CCCCCCCC(=O)[O-].CCCCCCCC(=O)[O-].[Zn+2],inactive
7,COC(=O)c1cc(Cl)ccc1OC,inactive
8,Cc1cc(O)c(Cl)c(C)c1Cl,inactive
9,C[n+]1cc2c3c(ccc2c2ccc4cc5c(cc4c21)OCO5)OCO3,3.26 µM (active)
10,CCC(N)(CO)CO,inactive
11,O=C1C=CC(=O)N1c1ccc(Cc2ccc(N3C(=O)C=CC3=O)cc2)cc1,inactive
12,C/C=C(\C)C(=O)OCc1ccccc1,inactive
13,N#CSc1ccc(N)c([N+](=O)[O-])c1,inactive
14,CCCCCCCCCCCCCCCC(=O)OC[C@H](O)[C@H]1OC(=O)C(O)=C1O,27.3 µM (active)
